Source: PubChem BioAssay (National Center for Advancing Translational Sciences (NCATS))
In the library only some 2.2% were active in any assay of this set; here they are far more common.
TDP-43 yeast inh: inhibitors of TDP-43 toxicity in yeast; Potency, µM (series often up to 46.1 µM), without a hit: at the top dose growth rescue (activation), usual class: activators; 1.8% of 410,000 active; TDP-43 expressing yeast growth rescue, BacTiter-Glo, 24 h; also: % of control where 0% means no effect; nearly all actives have a fitted effect of over 50% in size
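Readout is BacTiter-Glo luminescence of cell growth, so inhibitors register as activators. TDP-43-expressing yeast at OD600=0.02 in galactose medium, after raffinose pregrowth to mid-log, were incubated with compound for 24 hr at 30 deg C.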
Mito fusion act: mitochondrial division inhibition or fusion activation. S. cerevisiae fusion-defective mutant growth rescue, CellTiterGlo 48 h. Potency, µM (series often up to 46.1 µM), for the others: at the top dose growth rescue (activation), usual class: activators. 0.23% of 320,000 active. AID 485298; also: % of control where 0% means no effect; nearly all actives have a fitted effect of over 45% in size
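Compounds are tested for their ability to restore growth of mitochondrial fusion-defective yeast strains at non-permissive 37C in YPEG medium over 48 hours. Viability is quantified by luciferase luminescence.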
ERG-DNA inh: blocks human ERG Ets domain binding to DNA. fluorescence polarization, His-ERG Ets domain / labelled DNA. Potency, µM (doses to about 76.9 µM), inactives show at the top dose FP activity, negative = inhibition, usual class: inhibitors. 0.028% of 370,000 active. AID 624246; active = well fitted inhibition curve with a large enough effect in the polarisation, with a control signal flat; inconclusive = small, poorly fitted or top-dose-only effect, or effect the other way, or a change in a side signal; inactive = no such curve, though single readings can be large or run the other way; the % refers to the polarisation;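 also: polarization taken with two DNA probes labelled with fluorescein and Texas red; % of control where 0% means no effect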
Target sequence (P11308 whole entry, looked up, the tested form may be a part): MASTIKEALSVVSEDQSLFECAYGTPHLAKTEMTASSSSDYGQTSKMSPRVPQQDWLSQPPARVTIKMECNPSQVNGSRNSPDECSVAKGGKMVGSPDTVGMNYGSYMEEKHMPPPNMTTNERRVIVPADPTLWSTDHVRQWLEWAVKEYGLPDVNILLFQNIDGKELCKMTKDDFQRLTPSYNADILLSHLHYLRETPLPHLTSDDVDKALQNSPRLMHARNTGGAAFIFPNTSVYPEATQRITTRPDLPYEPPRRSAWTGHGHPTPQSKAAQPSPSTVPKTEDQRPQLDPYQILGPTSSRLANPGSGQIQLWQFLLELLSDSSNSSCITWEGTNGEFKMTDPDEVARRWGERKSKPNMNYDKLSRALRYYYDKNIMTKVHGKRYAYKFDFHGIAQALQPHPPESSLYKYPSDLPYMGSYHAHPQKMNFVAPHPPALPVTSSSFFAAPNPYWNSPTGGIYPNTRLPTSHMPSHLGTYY
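His-tagged ERG Ets domain (1 uM in the protein solution; 300mM KCl, 50mM Tris-HCl, 1mM EDTA, 1mM DTT, pH 7.5) received compound, then a probe mix of 5 nM fluorescein-DNA and 100nM Texas-615-DNA. Fluorescence polarization was read for both dyes.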
aSyn yeast inh: rescues yeast growth from alpha-synuclein toxicity. 0.14% of 370,000 active. AID 652106. Yeast expressing alpha-synuclein, growth rescue, BacTiter-Glo, 24 h. Potency, µM (titrated, usually from 46.1 µM), for the others: at the highest dose growth rescue (activation), actives largely listed as activators; also: % of control where 0% means no effect; nearly all actives have a fitted effect of over 65% in size
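Screening used galactose-induced yeast with toxic alpha-synuclein levels, exposed to compound for 24 hr at 30 deg C. Cell growth, read with BacTiter-Glo luminescence, gave the measured signal.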
FUS suppressor: suppressors of FUS proteinopathy in yeast. S. cerevisiae FUS-expressing, growth rescue, OD600, 24 h. Potency, µM (titrated, usually from 76.6 µM), usual class: activators. AID 1347120. 0.24% of 390,000 active;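 also: plate controls were DMSO vehicle for no effect and reference control for full effect; nearly all actives have a fitted effect of over 55% in size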
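Galactose (2%) drives FUS expression in yeast precultured in raffinose; seeding density OD 0.005. Test compounds incubated 24hr at 30C and 99% humidity before absorbance at 600 nm was measured.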
Abeta rescue: A-beta toxicity reversal in yeast | 0.063% of 410,000 active | AID 1347071 | yeast expressing A-beta42, growth rescue, OD600, 48 h; response scale: 0% DMSO, 100% iron-clioquinol control | Potency, µM (top dose mostly 46.1 µM), usual class: activators; also: nearly all actives have a fitted effect of over 55% in size
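Growth rescue measured by 600 nm absorbance after 48 h yeast culture at 30 C with compound. Values normalized between DMSO and an equimolar ferric chloride plus clioquinol control.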
* = called active by the depositor; i = inactive; ? = inconclusive; . = not tested or not shown; ! = not confirmed by another sample; [ ] = remark or other dose. Unless noted, calls follow the shape of the dose curve; as a rule, active = well fitted curve in the direction sought with a large enough effect; inconclusive = small, poorly fitted or top-dose-only effect, or another doubt; inactive = no such curve, though single readings can be large; an effect the other way counts as inactive or inconclusive. Potency is read from the fitted curve at half-maximal effect.

SMILES	TDP-43 yeast inh	Mito fusion act	ERG-DNA inh	aSyn yeast inh	FUS suppressor	Abeta rescue
COc1cc(-c2cc(OC)c3c(C)oc(C)c3c(=O)c2)ccc1OC(=O)c1cccc(Cl)c1	20µM*	.	2.2%	.	?	i
COc1cc(Nc2nc3c(S(=O)(=O)c4ccc(C)c(C)c4)nnn3c3ccsc23)cc(OC)c1	17.3%	.	2.6%	.	i	i
CC(C)OCCCn1c(=O)c2ccccc2n2c(-c3ccccc3)nnc12	-5.3%	.	3.5%	.	i	i
O=C1[C@@H]2CSC(c3ccc(F)cc3)N2C(=O)N1c1ccc(Cl)cc1 (some centres undefined)	14.1µM*	.	0.0%	.	i	i
C=Cc1ccc(Cn2c(C)c(CNCCc3ccccc3C)c(C(=O)O)c2C)cc1	17.5%	.	3.1%	.	?	i
Cc1ccc2nc(-c3ccc(C#N)cc3)c(Cc3cccc(Cl)c3)n2c1	35.5µM*	.	.	?	i	i
Cc1cccc(CN2C(=O)c3ccccc3S(=O)(=O)c3ccc(C(=O)N(C)Cc4ccccc4)cc32)c1	14.4%	.	-5.0%	.	?	i
CC(C)C[C@@H]1COc2cc(N3CCSCC3)ccc2S(=O)(=O)N1C	.	.	.	.	i	.
CCN(Cc1ccccc1)C(=O)c1cc(-c2ccccc2)n[nH]1	17.8µM*	.	11.9%	.	i	i
COc1cccc(/C=C2\CCC(C3CCCC3)C2=O)c1OC (centres undefined)	?	-14.2%	-3.8%	-9.7%	7.94µM*	i
CCOC(=O)c1cc(-c2ccccc2)n(CCC(=O)NCCc2cccc(C)c2)c1C	?	.	-1.6%	.	?	i
Cc1ccc(NC(=O)C2(C)CCN2C(=O)c2ccccc2CCc2ccccc2)cc1C (centres undefined)	19.7%	.	.	14.4%	i	i
CCOc1ccc(NC(=O)CN(C)C(=O)c2cc3c(s2)CCC3)cc1OCC	3.1%	.	.	?	?	i
Cc1cccc(N2C(=O)C(O)=C(C(=O)c3cccs3)C2c2ccc(C(C)C)cc2)n1 (centres undefined)	28.2µM*	10.4%	-3.2%	-26.6%	i	i
Cc1ccc(NC(=S)c2ccccc2)cc1	11.2µM*	15.2%	1.5%	-2.1%	i	i
Clc1cccc(CSc2nnc(-c3ccccn3)n2Cc2ccco2)c1	20µM*	29.8%	0.1%	7.7%	?	i
O=C(Nc1ccccc1)C1=C[C@H](c2coc3ccccc3c2=O)C[C@H](OCc2ccc(CO)cc2)O1	20µM*	6.6%	-2.8%	0.6%	?	i
S=C(Nc1ccc2nsnc2c1)NC1CCCCC1	12.6µM*	?	.	-13.4%	.	i
CCC(C(=O)Nc1cc(-c2cn3cccnc3n2)ccc1C)c1ccccc1 (centres undefined)	-14.0%	.	3.1%	.	i	i
Cc1ccc(-n2nnnc2SCC(=O)NCCc2ccccc2)cc1C	22.4µM*	.	0.5%	.	i	i
Cc1ccccc1NC(=O)c1c(Cl)nc(C)c(Cl)c1C	18.8%	2.6%	-3.1%	-0.4%	i	i
O=C(Cc1cnn(-c2ccccc2)c1)c1ccc(O)c(O)c1O	35.5µM*	2.9%	4.2%	?	.	?
CCCCC(c1nnnn1CC1CCCO1)N1CCN(c2nc3ccccc3s2)CC1 (centres undefined)	-4.4%	14.1µM*	1.4%	-3.4%	i	i
O=C(CCn1c(=O)c2ccccc2n(Cc2ccc(F)cc2Cl)c1=O)NCc1ccc2c(c1)OCO2	21.4%	.	7.0%	.	i	i
Cc1ccc(NC(=S)/N=C(\N)Nc2nc(C)c3ccccc3n2)cc1C	26.1%	26.3%	-3.1%	0.5%	i	i
SMILES	TDP-43 yeast inh	Mito fusion act	ERG-DNA inh	aSyn yeast inh	FUS suppressor	Abeta rescue
COc1cc(NC(=O)c2cnc(NCc3ccccc3)nc2C)cc(OC)c1OC	-2.9%	4.0%	4.9%	-0.5%	i	i
CSc1ccccc1NC(=O)COC(=O)/C=C/c1ccco1	5.01µM*	.	0.6%	1.1%	i	i
O=C1Nc2ccc(C(=O)O)c(O)c2C1=O	-15.2%	.	13.8%	-4.4%	i	i
C[C@@H](C(=O)NCCc1ccccc1)N1C(=O)N2CCc3c([nH]c4ccccc34)[C@@]2(C)C1=O	35.5µM*	-4.5%	9.1%	?	i	i
C=CCn1c(O)c(N=NC(=S)Nc2cccc(C)c2)c2ccccc21	11.2µM*	9.4%	.	?	.	?
O=C(NCc1ccc2c(c1)OCO2)c1ccc(CS(=O)(=O)c2ccc(Br)cc2)o1	15.5%	2.6%	1.5%	2.5%	i	i
COc1cc2c(cc1OC)CN(C(=O)Cc1c(F)cccc1Cl)CC2	15.8µM*	?	-10.6%	9.6%	i	i
Cc1cc(-c2n[nH]c(=S)n2N=Cc2ccc(OCc3ccccc3)cc2)n[nH]1	.	.	.	.	i	.
CCOc1ccc(C(=O)c2cn(CC(=O)Nc3cc(OC)cc(OC)c3)c3ccc(F)cc3c2=O)cc1	-10.3%	.	-6.9%	.	i	i
CC(=O)c1ccc2noc(-c3ccccc3)c2c1	-6.0%[0.397 µM]	17.3%	9.5%	-1.9%	i	i
O=C(Nc1ccc2c(c1)C(=O)N(c1ccccc1)C2=O)C1CCCO1 (centres undefined)	12.6µM*	-5.4%	-14.1%	-8.4%	i	i
CN(Cc1ccccc1)C(=O)c1ccc(Cl)c([N+](=O)[O-])c1	-31.0%	-2.9%	8.1%	2.2%	i	i
CCOc1ccccc1NC(=O)c1sc2nc(C)nc(N3CCOCC3)c2c1C	7.94µM*	5.4%	7.6%	-14.0%	i	i
COc1cc(/C=C/c2nc(-c3ccccc3O)n[nH]2)cc(OC)c1OC	15.8µM*	?	6.0%	12.8%	.	i
Cc1ccc(Sc2c(C)nn(-c3ccccc3)c2OC(=O)C(C)(C)C)cc1	14.1µM*	.	-6.2%	.	i	i
CC1(c2nnnn2Cc2ccccc2)CCC(=O)N1C1CC1 (centres undefined)	12.1%	.	.	-5.0%	i	i
Nc1[nH]c2cc(C(F)(F)F)ccc2c1C(=O)NCc1ccc(F)cc1	.	.	.	.	i	.
COC(=O)[C@]12C[C@H](CC(=O)N3CCN(C(=O)c4ccco4)CC3)C(=O)N(Cc3ccc(Cl)cc3Cl)C1=C[C@H](C(C)(C)C)O[C@@H]2C	.	.	.	.	11.2µM*	.
Cc1ccc(SCCC(=O)Nc2ccccc2Br)cc1	23.4%	5.7%	1.3%	3.6%	i	i
Cc1ccc(CC(=O)NCc2nc(-c3ccccc3)no2)cc1	12.6µM*	.	-3.2%	.	i	i
CCCC/C=C1/[C@H](c2ccccc2)N(C)C2=N[C@@H](c3ccccc3)CC(=O)N21	.	.	.	.	i	.
C=CCC[C@H](Cc1ccc(F)cc1)C(=O)OC[C@@H](NC(=O)[C@@H](CC=C)CC(=O)N[C@@H](CO)Cc1ccccc1)C(C)(C)C	-30.3%	.	-4.9%	-1.4%	12.6µM*	i
O=C(C1CCCC1)N1CCC(CO)(Cc2ccccc2Cl)CC1	20µM*	5.9%	10.8%	13.9%	i	?
c1coc(CNc2ncnc3sc4c(c23)CCCCC4)c1	12.6µM*	1.9%	-18.0%	-0.3%	i	i
